{"source": "paper PMC7862700", "about": "“An all-to-all approach to the identification of sequence-specific readers for epigenetic DNA modifications on cytosine”", "experiment_in_all_cases": "DAPPL (digital affinity profiling via proximity ligation, sequencing); 10 mM Tris-HCl pH 7.5, 50 mM NaCl, 1 mM DTT, 4% glycerol, room temperature, 30 min; GST-TFs on glutathione beads, 16-mer random dsDNA library, 0.1% formaldehyde crosslink after washing; high values mean tight binding", "key": {"[1]": {"biological_target": "T1, FEV (Homo sapiens, UniProt Q99581 1-238)", "T1 sequence": "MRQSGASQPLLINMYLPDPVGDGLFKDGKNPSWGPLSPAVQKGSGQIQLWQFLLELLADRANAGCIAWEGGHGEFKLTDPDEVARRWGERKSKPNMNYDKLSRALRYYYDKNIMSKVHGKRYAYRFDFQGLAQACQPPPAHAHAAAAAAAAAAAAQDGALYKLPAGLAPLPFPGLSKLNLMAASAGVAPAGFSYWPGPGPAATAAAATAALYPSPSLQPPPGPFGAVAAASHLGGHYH", "conditions": "protein: recombinant; tags: N-terminal GST; dsDNA, one strand shown", "summary_of_the_method": "(§1)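 The binding signal reported is, for every hexamer, its read frequency for a factor over its read frequency for the tag-only sample. Reads came from pools of yeast-expressed, GST-fused human transcription factors on glutathione beads, barcoded with DNA and mixed with that sample, which were incubated with 200 nmole of a random double-stranded 16-mer DNA library in Tris/NaCl/DTT/glycerol buffer at room temperature for 30 min. After washing, the pools were crosslinked with 0.1% formaldehyde, proximity-ligated with BsaI/T4 ligase for 1 h at 37 °C, PCR-amplified and sequenced on an Illumina NextSeq500.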"}, "[2]": {"biological_target": "ETV5 (Homo sapiens, UniProt P41161 1-510)", "sequence (P41161 whole entry)": "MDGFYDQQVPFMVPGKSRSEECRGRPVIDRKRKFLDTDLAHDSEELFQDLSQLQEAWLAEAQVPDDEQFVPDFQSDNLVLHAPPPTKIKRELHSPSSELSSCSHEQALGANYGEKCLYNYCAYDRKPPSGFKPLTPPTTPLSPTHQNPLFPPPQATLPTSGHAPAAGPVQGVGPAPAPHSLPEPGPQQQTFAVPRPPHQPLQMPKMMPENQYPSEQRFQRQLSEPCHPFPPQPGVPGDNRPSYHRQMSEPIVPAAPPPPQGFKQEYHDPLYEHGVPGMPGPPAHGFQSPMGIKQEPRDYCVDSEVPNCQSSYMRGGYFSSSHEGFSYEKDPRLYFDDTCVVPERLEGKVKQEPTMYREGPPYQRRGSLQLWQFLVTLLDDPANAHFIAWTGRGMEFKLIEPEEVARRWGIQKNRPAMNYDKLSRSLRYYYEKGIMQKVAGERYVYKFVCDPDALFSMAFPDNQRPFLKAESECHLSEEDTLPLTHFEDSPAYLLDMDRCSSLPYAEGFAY", "conditions": "protein: recombinant; tags: N-terminal GST; dsDNA, one strand shown", "summary_of_the_method": "as §1"}, "[3]": {"biological_target": "HSF1 (Homo sapiens, UniProt Q00613 1-529)", "sequence (Q00613 whole entry)": "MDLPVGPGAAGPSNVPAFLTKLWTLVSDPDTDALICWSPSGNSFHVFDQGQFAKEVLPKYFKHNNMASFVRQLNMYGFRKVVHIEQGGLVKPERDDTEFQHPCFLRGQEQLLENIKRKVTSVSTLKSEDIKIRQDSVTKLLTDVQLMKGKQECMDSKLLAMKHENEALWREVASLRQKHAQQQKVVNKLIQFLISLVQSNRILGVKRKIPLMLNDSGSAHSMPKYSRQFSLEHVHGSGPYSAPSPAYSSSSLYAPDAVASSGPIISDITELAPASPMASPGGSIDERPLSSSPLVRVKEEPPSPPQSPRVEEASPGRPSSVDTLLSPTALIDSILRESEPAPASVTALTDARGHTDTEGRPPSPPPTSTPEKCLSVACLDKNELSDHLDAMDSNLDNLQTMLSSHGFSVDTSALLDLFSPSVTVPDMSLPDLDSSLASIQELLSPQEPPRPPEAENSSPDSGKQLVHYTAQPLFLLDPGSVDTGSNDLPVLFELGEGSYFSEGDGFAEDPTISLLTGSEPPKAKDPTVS", "conditions": "protein: recombinant; tags: N-terminal GST; chain copies: 3; dsDNA, one strand shown", "summary_of_the_method": "as §1"}, "[4]": {"biological_target": "T2, SPIC (Homo sapiens, UniProt Q8N5J4 1-248)", "T2 sequence": "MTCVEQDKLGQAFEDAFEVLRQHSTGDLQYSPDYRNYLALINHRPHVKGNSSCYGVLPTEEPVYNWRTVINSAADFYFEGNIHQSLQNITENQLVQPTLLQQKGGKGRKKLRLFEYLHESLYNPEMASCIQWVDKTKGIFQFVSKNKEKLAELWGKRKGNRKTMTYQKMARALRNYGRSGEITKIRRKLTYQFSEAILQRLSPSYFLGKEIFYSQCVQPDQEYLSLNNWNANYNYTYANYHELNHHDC", "conditions": "protein: recombinant; tags: N-terminal GST; dsDNA, one strand shown", "summary_of_the_method": "as §1"}, "[5]": {"biological_target": "ELF4 (Homo sapiens, UniProt Q99607 1-663)", "sequence (Q99607 whole entry)": "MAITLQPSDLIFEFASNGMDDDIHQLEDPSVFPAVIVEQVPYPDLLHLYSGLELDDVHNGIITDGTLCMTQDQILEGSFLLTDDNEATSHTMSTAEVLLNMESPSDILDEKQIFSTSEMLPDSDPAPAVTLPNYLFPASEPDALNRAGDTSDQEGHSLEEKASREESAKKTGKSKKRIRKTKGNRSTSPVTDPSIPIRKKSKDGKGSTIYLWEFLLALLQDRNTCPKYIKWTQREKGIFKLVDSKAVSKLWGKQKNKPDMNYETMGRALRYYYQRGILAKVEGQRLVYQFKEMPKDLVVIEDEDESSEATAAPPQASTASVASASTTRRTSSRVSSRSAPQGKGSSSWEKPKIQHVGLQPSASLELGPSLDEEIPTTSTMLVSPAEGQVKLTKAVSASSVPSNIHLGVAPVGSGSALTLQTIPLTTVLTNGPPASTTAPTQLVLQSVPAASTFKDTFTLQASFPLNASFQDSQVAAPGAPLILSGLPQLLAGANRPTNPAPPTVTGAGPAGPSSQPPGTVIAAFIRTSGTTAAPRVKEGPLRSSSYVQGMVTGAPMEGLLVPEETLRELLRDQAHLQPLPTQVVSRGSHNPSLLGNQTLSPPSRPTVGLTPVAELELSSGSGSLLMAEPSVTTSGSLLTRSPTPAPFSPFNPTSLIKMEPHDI", "conditions": "protein: recombinant; tags: N-terminal GST; dsDNA, one strand shown", "summary_of_the_method": "as §1"}, "[6]": {"biological_target": "T3, ELK4 (Homo sapiens, UniProt P28324-2 1-405)", "T3 sequence": "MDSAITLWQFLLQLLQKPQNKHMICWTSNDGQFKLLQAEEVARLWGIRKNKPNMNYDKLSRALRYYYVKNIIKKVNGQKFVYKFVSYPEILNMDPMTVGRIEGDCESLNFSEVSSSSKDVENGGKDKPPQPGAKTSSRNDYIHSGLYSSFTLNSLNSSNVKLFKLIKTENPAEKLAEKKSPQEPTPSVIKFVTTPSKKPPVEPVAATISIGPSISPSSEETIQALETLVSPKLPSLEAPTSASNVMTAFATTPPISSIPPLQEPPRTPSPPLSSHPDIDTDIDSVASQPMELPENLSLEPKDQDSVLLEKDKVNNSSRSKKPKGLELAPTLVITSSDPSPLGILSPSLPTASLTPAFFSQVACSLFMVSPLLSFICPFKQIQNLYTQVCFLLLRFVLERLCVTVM", "conditions": "protein: recombinant; tags: N-terminal GST; dsDNA, one strand shown", "summary_of_the_method": "as §1"}, "[7]": {"biological_target": "T4, ETV2 (Homo sapiens, UniProt O00321 1-342)", "T4 sequence": "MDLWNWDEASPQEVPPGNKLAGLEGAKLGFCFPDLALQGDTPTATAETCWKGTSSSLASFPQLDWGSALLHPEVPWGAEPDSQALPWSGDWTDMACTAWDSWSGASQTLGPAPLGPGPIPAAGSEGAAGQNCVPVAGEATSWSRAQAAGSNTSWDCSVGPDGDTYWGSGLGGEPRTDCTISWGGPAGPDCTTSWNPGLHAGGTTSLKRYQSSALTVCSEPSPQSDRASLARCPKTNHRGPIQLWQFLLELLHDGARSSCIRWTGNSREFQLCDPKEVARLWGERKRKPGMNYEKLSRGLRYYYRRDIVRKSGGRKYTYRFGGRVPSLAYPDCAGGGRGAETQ", "conditions": "protein: recombinant; tags: N-terminal GST; dsDNA, one strand shown", "summary_of_the_method": "as §1"}, "[8]": {"biological_target": "T5, ELF3 (Homo sapiens, UniProt P78545 1-371)", "T5 sequence": "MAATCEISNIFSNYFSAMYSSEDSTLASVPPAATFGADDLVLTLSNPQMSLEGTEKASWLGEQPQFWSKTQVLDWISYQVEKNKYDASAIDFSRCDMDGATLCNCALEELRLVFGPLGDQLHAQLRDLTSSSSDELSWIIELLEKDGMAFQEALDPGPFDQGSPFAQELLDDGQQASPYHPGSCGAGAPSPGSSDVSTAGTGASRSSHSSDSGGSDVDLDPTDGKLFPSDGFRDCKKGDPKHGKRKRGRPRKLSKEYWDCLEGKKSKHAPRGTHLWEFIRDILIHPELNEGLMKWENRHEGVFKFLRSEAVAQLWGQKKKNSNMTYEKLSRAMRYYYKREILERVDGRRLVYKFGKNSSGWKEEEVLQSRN", "conditions": "protein: recombinant; tags: N-terminal GST; dsDNA, one strand shown", "summary_of_the_method": "as §1"}, "[9]": {"biological_target": "ETV1 (Homo sapiens, UniProt P50549 1-477)", "sequence (P50549 whole entry)": "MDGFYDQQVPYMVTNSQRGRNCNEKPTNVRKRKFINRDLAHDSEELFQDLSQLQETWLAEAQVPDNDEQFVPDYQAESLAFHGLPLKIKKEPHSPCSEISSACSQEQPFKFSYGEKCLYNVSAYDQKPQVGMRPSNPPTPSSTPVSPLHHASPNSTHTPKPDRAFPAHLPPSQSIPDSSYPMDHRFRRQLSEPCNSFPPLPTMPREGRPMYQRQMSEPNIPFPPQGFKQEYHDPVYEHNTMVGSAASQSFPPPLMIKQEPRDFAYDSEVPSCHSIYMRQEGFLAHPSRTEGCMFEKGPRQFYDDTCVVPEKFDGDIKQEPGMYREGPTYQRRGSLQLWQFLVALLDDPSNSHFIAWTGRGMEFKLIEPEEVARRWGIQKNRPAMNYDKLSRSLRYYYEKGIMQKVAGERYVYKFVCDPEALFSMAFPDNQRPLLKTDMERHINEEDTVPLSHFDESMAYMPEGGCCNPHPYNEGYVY", "conditions": "protein: recombinant; tags: N-terminal GST; dsDNA, one strand shown", "summary_of_the_method": "as §1"}}}
{"sequence": "AACGAC", "values": [{"measurement": "binding signal", "setting": "[1]", "value": "1.16 fold enrichment (6-mer frequency, TF over GST control)"}, {"measurement": "binding signal", "setting": "[2]", "value": "1.14 fold enrichment (6-mer frequency, TF over GST control)"}, {"measurement": "binding signal", "setting": "[3]", "value": "1.01 fold enrichment (6-mer frequency, TF over GST control)"}, {"measurement": "binding signal", "setting": "[4]", "value": "1.04 fold enrichment (6-mer frequency, TF over GST control)"}, {"measurement": "binding signal", "setting": "[5]", "value": "1.18 fold enrichment (6-mer frequency, TF over GST control)"}, {"measurement": "binding signal", "setting": "[6]", "value": "1.03 fold enrichment (6-mer frequency, TF over GST control)"}, {"measurement": "binding signal", "setting": "[7]", "value": "1.04 fold enrichment (6-mer frequency, TF over GST control)"}, {"measurement": "binding signal", "setting": "[8]", "value": "1.02 fold enrichment (6-mer frequency, TF over GST control)"}, {"measurement": "binding signal", "setting": "[9]", "value": "1.15 fold enrichment (6-mer frequency, TF over GST control)"}]}
